Screening results: PubChem, National Center for Advancing Translational Sciences (NCATS)
GLA spleen mod: alpha-galactosidase A (human) modulation | P06280 | human spleen homogenate, 4MU-alpha-Gal fluorescence, 40 min | Potency, µM (titrated, usually from 80 µM), for inactives: top-dose activity change, negative = inhibition, most hits filed as inhibitors | 0.008% of 240,000 active;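 further: potency means the concentration at half of the fitted maximal effect; 0% = enzyme with vehicle and -100% = no enzyme basal signal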
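Inhibition or activation of alpha-galactosidase in human spleen homogenate is scored by 4-MU fluorescence after 40 min at 37C, pH 5.0, with 1 mM substrate. AC50s come from concentration-response fitted to the Hill equation.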
GAA inhib: inhibitors of human lysosomal alpha-glucosidase; purified human GAA, 4-MU-alpha-glucoside fluorescence; Potency, µM (highest dose often 76.9 µM), without a hit: top-dose activity change, negative = inhibition, actives largely listed as inhibitors; 0.005% of 200,000 active;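 further: potency means the concentration at half of the fitted maximal effect; plate controls were uninhibited enzyme wells for no effect and no-enzyme background for full effect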
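Human enzyme at 4 nM with 400 uM 4-methylumbelliferyl-alpha-D-pyranoside, citrate/phosphate buffer pH 5.0, 0.005% Tween-20, 20 min at room temperature. Compounds up to 77 uM. 4-MU fluorescence (Ex 365/Em 440) read after NaOH/glycine stop; AC50 from Hill fit.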
GLA inh pH 4.5: inhibitors of human alpha-galactosidase A at pH 4.5 | P06280 | purified enzyme, 4-MU-alpha-Gal fluorescence, pH 4.5 | activity change, negative = inhibition, % at 105 µM | 230,000 tested, under 10 active | AID 1467;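 further: 0% = full activity with enzyme and -100% = basal without enzyme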
Target sequence (P06280 whole entry, looked up): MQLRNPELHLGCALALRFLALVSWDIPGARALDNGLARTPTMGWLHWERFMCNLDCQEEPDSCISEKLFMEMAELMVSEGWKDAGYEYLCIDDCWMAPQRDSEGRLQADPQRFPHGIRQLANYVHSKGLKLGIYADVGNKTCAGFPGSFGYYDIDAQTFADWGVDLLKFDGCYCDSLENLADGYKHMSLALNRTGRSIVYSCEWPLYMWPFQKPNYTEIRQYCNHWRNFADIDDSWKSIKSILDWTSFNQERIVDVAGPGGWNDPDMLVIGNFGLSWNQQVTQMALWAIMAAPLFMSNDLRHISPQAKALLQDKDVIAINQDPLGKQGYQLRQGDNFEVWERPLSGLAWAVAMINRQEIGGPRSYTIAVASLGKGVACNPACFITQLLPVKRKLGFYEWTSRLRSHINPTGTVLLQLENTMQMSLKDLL
N370S GC mod: inhibits or activates N370S mutant glucocerebrosidase. P04062. N370S GC spleen homogenate, 4MU-glucoside fluorescence. Potency, µM (titrated, usually from 59.4 µM), without a hit: at the highest dose activity change, negative = inhibition, hits mostly inhibitors. 0.092% of 330,000 active;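 further: potency means the concentration at half of the fitted maximal effect; 0% = full enzyme activity and -100% = no enzyme basal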
GAA glycogen mod: GAA glycogen-cleavage inhibition or activation; recombinant GAA, glycogen substrate, Amplex Red glucose oxidase fluorescence; P10253; 0.38% of 300,000 active; Potency, µM (doses to about 76.4 µM), for the others: at the highest dose activity change, negative = inhibition, hits mostly inhibitors;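 further: potency means the concentration at half of the fitted maximal effect; 0% = full enzyme reaction and -100% = no-enzyme basal signal; the screen sought inhibitors and activators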
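Natural-substrate format: glycogen cleavage by 4 nM human enzyme, glucose read by Amplex Red coupling (Ex 573, Em 610 nm). Normalized to enzyme and no-enzyme controls.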
aGlu spleen mod: inhibits or activates alpha-glucosidase in human spleen homogenate. AID 2112. 0.006% of 240,000 active. human spleen homogenate, 4-MU-alpha-glucoside fluorescence. Potency, µM (highest dose often 79.9 µM), without a hit: at the top dose activity change, negative = inhibition, hits mostly inhibitors;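 further: potency means the concentration at half of the fitted maximal effect; 0% = enzyme with vehicle and -100% = no enzyme basal signal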
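Human spleen homogenate (1 ug) with 4-methylumbelliferyl-alpha-D-glucopyranoside (1 mM final) in 50 mM citrate/phosphate pH 5.0, 0.01% Tween-20; 40 min at 37 C. Stopped at pH 10; 4-MU fluorescence Ex 365/Em 440 nm; AC50 by Hill fit.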
An asterisk follows results filed as active; ? = inconclusive; nt = not tested or not shown; [ ] = remark or other dose. A selection: hits, their analogues and other compounds. The true share with any hit is near 0.41%. The call rests on the fitted dose curve; in most records, active means well fitted curve in the direction sought with a large enough effect; inconclusive means small, poorly fitted or top-dose-only effect, or another doubt; inactive means no such curve, though single readings can be large; an effect the other way counts as inactive or inconclusive.

SMILES	GLA spleen mod	GAA inhib	GLA inh pH 4.5	N370S GC mod	GAA glycogen mod	aGlu spleen mod
Brc1ccc(C=Nc2ccc(Nc3ccccc3)cc2)s1	1%	2%	19	-4%	8.9µM*	-11%
NNC(=O)c1nn(-c2ccc(Cl)cc2)cc1O	-4%	9%	6	-22%	28µM*	-6%
c1cncc(-c2nccc(NCc3cccs3)n2)c1	-5%	nt	nt	-26%	nt	5%
COc1ccc(C2C(CC(=O)O)=C(O)C(=O)N2c2ccccc2)cc1 (stereo unspecified)	18%	8%	-18	-13%	14µM*	-1%
O=C1c2ccccc2NC(c2cc(Cl)cc(Cl)c2O)N1Cc1cccnc1 (stereo unspecified)	nt	nt	nt	8%	3%	nt
COc1ccc(OCC(=O)N/N=C(\C)CC(=O)Nc2ccc(NC(C)=O)cc2)cc1	nt	nt	nt	-10%	8%[76.3 µM]	nt
COc1cc(-c2cn[nH]c2N)cc(OC)c1OC	7%	?	-6	-12%	11µM*	?
O=C(/C=C/c1ccc(O)c(O)c1)c1ccccc1O	-10%	nt	-2	-6%	7.9µM*	-3%
COc1cccc(C(=O)Nc2ccc(-c3nc4ccccc4o3)c(O)c2)c1	5%	?	15	9%	3%	-2%
CCOC(=O)Cc1c(C)[nH]c(=S)[nH]c1=O	2%	-2%	-6	-2%	2%	3%
Cc1ccccc1C(=O)NNc1ccc(-c2csnn2)cc1	1%	-2%	-2	-26%	16µM*	6%
Cc1cccc(C)c1NC(=O)CSCC(=O)c1ccc(O)c(O)c1	-4%	-20%	-2	2%	11µM*	-10%
C=CCNC(=S)Nc1ccc(C(N)=O)cc1	-9%	12%	1	2%	3%	-2%
CN1CCN(NC(=O)c2cn(-c3ccccc3)nc2-c2cccc(Br)c2)CC1	7%	7%	9	10µM*	-3%	2%
Cc1ccc(S(=O)(=O)Nc2cc(C)c(O)c(S(=O)(=O)c3ccc(C)cc3)c2)cc1	4%	-10%	-5	17%	11µM*	-3%
Brc1ccc(-c2nc3ncccn3c2Nc2ccc3c(c2)OCCO3)o1	-14%	-9%	-1	5%	22µM*	-9%
COc1ccc(CNc2nc(-c3ccoc3)nc3ccccc23)c(OC)c1	-9%	nt	-7	14µM*	nt	-1%
C#CCOCCOCCOCCNc1nc(N2CCN(C(=O)[C@H](C)n3cc(CCCN=C(N)N)nn3)CC2)nc(N2CCN(C(=O)[C@H](CCCCN)n3cc(CCCC)nn3)CC2)n1	0%	-2%	1	1%	3%	-8%
CN(CCOC(=O)/C=C/c1ccco1)Cc1ccccc1	-8%	5%	-1	-3%	?	-13%
COc1cccc(NC(=S)N(CCCN2CCOCC2)Cc2cn(C)c3ccccc23)c1	-8%	-4%	-2	2.8µM*	4%	-5%
Cc1cccn2c(=O)c(C=Nc3c(C)n(C)n(-c4ccccc4)c3=O)c(N3CCCC3)nc12	-4%	-2%	8	6%	11µM*	-3%
COc1cc(/C=N/N=C2/C(=O)Nc3ccccc32)ccc1O	-15%	?	2	-1%	-1%	-5%
O=C(NC(=S)NNC(=O)c1cccs1)c1ccco1	-16%	-6%	-6	2%	28µM*	-18%
COc1ccc(S(=O)(=O)NNC(=O)c2cc3cc4ccccc4nc3s2)cc1	-12%	?	-14	-21%	12µM*	0%
Cc1cc(C)c2nc(N(CCCN(C)C)C(=O)c3ccc(S(=O)(=O)N4CCCCCC4)cc3)sc2c1	nt	nt	nt	16µM*	nt	nt
O=C1NN(c2ccc(Cl)c(Cl)c2)C(=O)/C1=C/c1cccc(OC(=O)c2cccs2)c1	-2%	-2%	1	7%	-21%	-9%
COCCN1Cc2cccc(C(=O)NC3CCCCCC3)c2C1=O	8%	-4%	0	13%	6%	-2%
C=CCn1c2ccccc2c2nnc(SCC(=O)NC(C(=O)OC)C(C)C)nc21 (stereo unspecified)	40µM*	-3%	4	9%	3%	-17%
